Compound activity deposited in PubChem BioAssay by several laboratories.
UBC13 polyUb = blocks human UBC13 polyubiquitin chain formation; P61088; TR-FRET; inhibition, % at 20 µM; actives 0.47% (n = 330,000); AID 485273; in the data active = inhibition above about 45%, passing the limit was not always enough; inconclusive = no clear call, values can overlap the other calls
Target sequence (P61088 whole entry, looked up): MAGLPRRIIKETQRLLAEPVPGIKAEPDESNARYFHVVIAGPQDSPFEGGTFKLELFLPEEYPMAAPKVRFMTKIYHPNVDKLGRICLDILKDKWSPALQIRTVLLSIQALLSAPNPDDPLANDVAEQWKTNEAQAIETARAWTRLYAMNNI
Neddylation inh = blocks human cullin neddylation; AID 651699; calls only at 25 µM; P61081+Q13564; TR-FRET cullin neddylation, biochemical; actives 0.58% (n = 360,000); in the data active = inhibition above about 36%
MBD2 DNA inh = inhibitors of human MBD2 binding to methylated oligonucleotide; TR-FRET; inhibition, % at 4.4 µM; actives 0.31% (n = 370,000); AID 686964; in the data active = inhibition above about 13%
Target sequence (Q9UBB5 whole entry, looked up): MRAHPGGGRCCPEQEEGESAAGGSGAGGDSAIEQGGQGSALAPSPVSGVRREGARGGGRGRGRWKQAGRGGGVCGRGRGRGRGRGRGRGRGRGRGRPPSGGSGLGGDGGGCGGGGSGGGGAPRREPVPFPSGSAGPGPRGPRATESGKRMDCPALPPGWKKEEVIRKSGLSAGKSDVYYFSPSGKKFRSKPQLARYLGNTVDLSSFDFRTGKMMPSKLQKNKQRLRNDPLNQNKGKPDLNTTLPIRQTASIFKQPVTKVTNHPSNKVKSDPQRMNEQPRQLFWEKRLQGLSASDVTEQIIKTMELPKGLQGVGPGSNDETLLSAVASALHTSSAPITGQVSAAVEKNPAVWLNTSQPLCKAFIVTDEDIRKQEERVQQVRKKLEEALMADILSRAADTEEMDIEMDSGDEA
UHRF1 MBD2 ctr = UHRF1 methyl-DNA binding inhibition | inhibition, % at 4.4 µM | Q96T88 | actives 0.75% (n = 370,000) | UHRF1 binding to methylated oligo, TR-FRET; in the data active = inhibition above about 21%;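 also: UHRF1 SRA domain binding a hemimethylated CpG hairpin DNA probe; 0% = median of test compound wells and 100% = reference inhibitor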
Casp3 counter = inhibits human caspase-3 in UBC13 counter-screen. shares compounds with UBC13 polyUb. Recombinant caspase-3, Caspase-Glo 3/7 luminescence, 60 min. inhibition, % at 20 µM. actives 4% (n = 1,400);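 active = mean inhibition across replicates above about 26%, limit read from the data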;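 also: plate controls were DMSO with caspase-3 for no effect and DMSO wells lacking enzyme for full effect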
UBC13 confirm = human UBC13 polyubiquitin inhibition, confirmed; shares compounds with UBC13 polyUb; UBC13 polyubiquitination, TR-FRET, biochemical; inhibition, % at 10 µM; actives 68% (n = 1,400); in the data active = inhibition above about 45%; inconclusive = no clear call, values can overlap the other calls
* = called active by the depositor; i = inactive; ? = inconclusive; · = no result shown. A selection: hits, their analogues and other compounds. The true share with any hit is near 1.8%.

SMILES	UBC13 polyUb	Neddylation inh	MBD2 DNA inh	UHRF1 MBD2 ctr	Casp3 counter	UBC13 confirm
COc1ccc(NC(=O)CSc2nc3ccsc3c(=O)n2CCCCCC(=O)O)cc1	62*	i	-2	0	0	79*
COc1cccc2c1C(=O)C[C@]1(CCCC[C@@H]1C)O2	8	i	-7	0	·	·
CCCCN(C(=O)c1ccco1)c1nnc(-c2cc(OC)c(OC)c(OC)c2)s1	50*	·	2	0	2	38
Fc1ccc(-c2nc3ccc(Cl)cn3c2Cc2ccccc2)cc1	·	i	3	-2	·	·
O=C(c1cc2nc(-c3ccco3)cc(C(F)(F)F)n2n1)N1CCN(c2ccccc2)CC1	1	i	0	2	·	·
COc1ccc(-c2cc3c(=O)n(CC(=O)NCCCN4CCC(Cc5ccccc5)CC4)ncn3n2)cc1	52*	·	2	-1	2	76*
Brc1ccc(-c2nnc3ccc(N4CCN(c5ccccc5)CC4)nn23)cc1	62*	i	·	·	-3	18
Cc1ccc(-c2noc(CCC(=O)NCC3CCN(Cc4cccc(C)c4)CC3)n2)cc1	56*	i	2	-3	-4	70*
Cn1cncc1C#Cc1ccc2cc(C(C)(C)O)oc(=O)c2c1	9	i	4	1	·	·
COc1ccc2nc(C)cc(N/N=C/c3ccccc3)c2c1	53*	i	·	·	6	49*
Nc1ncnc2c1ncn2C1C=C(CO)C(O)C1O (centres undefined)	·	i	·	·	·	·
CCCCCc1cc(=O)oc2c(C(CCN3CCCC(C)C3)c3ccc(OC)cc3)c(OC)cc(OC)c12 (centres undefined)	65*	·	-3	-2	2	53*
CCc1cccc2c(C(=O)C(NC(C)CC)c3ccccc3)c[nH]c12 (centres undefined)	79*	i	0	3	1	101*
CC(C)(C)CN1CCNC[C@H]1Cc1cccc2ccccc12	47*	i	-4	-1	-4	31
Cc1ccc(S(=O)(=O)Nc2ccccc2C=NNC(=O)c2ccncc2)cc1	·	i	-1	-2	·	·
CCNC(=O)c1ccccc1NC(=O)c1cccc(S(=O)(=O)N2CCC(C)CC2)c1	67*	i	3	0	-2	75*
CSCCC(NC(=O)COc1ccccc1)C(=O)N1CCC(C(N)=O)CC1 (centres undefined)	68*	i	-7	1	2	86*
Cc1ccc(C)c(NC(=O)CCc2nnc3ccc(NCc4ccco4)nn23)c1	-5	i	-7	0	·	·
COc1ccccc1S(=O)(=O)N(C)C[C@H]1OCc2cnnn2CCCC(=O)N([C@@H](C)CO)C[C@@H]1C	·	i	-1	-2	·	·
CCCC[C@@H](CN[C@H](C)CNC)NCC1CCC(C(C)(C)C)CC1 (some centres undefined)	61*	·	1	-4	-2	14
CN(C)c1ccc(Cn2c(=O)n(Cc3ccc(C(=O)NCC4COC4)cc3)c(=O)c3ccccc32)cc1	·	·	-1	0	·	·
CCCC(C(=O)NC1CCCC1)N(CC1CCCO1)C(=O)CNS(=O)(=O)c1ccc(F)cc1 (centres undefined)	-4	i	1	0	·	·
COC(=O)[C@H](CC(C)C)N(CCc1cn(CC2CCCCC2)nn1)S(=O)(=O)c1ccc(F)cc1Br	·	·	5	2	·	·
COc1cc(-c2nc3ccc(N4CCN(C)CC4)cc3[nH]2)cc(OC)c1OC	45*	·	2	-2	-1	37
Cc1cc(=O)n2[nH]c(-c3ccsc3-n3c(C)ccc3C)cc2n1	12	i	10	18	·	·
SMILES	UBC13 polyUb	Neddylation inh	MBD2 DNA inh	UHRF1 MBD2 ctr	Casp3 counter	UBC13 confirm
Cc1cc(C)c2nc(-c3ccccn3)cc(C(=O)n3cccn3)c2c1	45*	·	-1	4	-3	20
COc1cccc(NC(=O)CSc2nc3ccccc3c(=O)n2Cc2cccs2)c1	61*	i	-3	0	4	58*
O=C(NCCCNC(=O)c1ccccc1Br)c1ccccc1Br	-10	i	-3	2	·	·
O=C(Nc1nnc(CSCc2ccc(Cl)cc2)s1)c1cccc([N+](=O)[O-])c1	1	i	-3	0	·	·
CC(=O)c1ccc(N=Nc2ccc(C)cc2)cc1	-7	i	1	-2	·	·
CC(C)[C@@H]1CN=C(N)N1C[C@@H]1CCCN1C[C@H](C)N1C[C@@H](Cc2ccccc2)N(CCc2ccc(Cl)c(Cl)c2)C1=N	70*	i	·	·	-2	46*
CCCCC(=O)NC(=S)Nc1ccccc1C(=O)Nc1ccccc1	6	i	-4	-1	·	·
CC(C)OC(=O)n1c(=S)oc2ccccc21	6	i	-8	0	·	·
O=C(NCc1ccccc1)c1ccc(N2CCC3(CC2)CC(c2ccccc2)=NO3)c([N+](=O)[O-])c1	-7	i	-4	-2	·	·
NC(=O)c1nsc(C(=O)N(c2ccc(F)cc2)C(C(=O)NCC2CCCO2)c2c[nH]c3ccccc23)c1N (centres undefined)	63*	i	3	3	2	64*
CCCCNC(=O)CCC(=O)Nc1ccc2nc(N3CCN(C)CC3)cc(C)c2c1	14	i	-1	0	·	·
CCc1ccc2nc(N(CCCN(C)C)C(=O)c3ccc(C(=O)c4ccccc4)cc3)sc2c1	74*	i	3	2	-4	108*
O=C(Cc1ccc([N+](=O)[O-])cc1)NCc1ccccc1Cl	-2	i	1	0	·	·
N#CC(=Cc1ccncc1)c1ccccc1	·	i	2	-4	·	·
CCCC[C@@H]1CNCCN1CCc1cc(C(F)(F)F)cc(C(F)(F)F)c1	55*	i	-8	-3	-1	37
Cc1nn(CCC#N)c(C)c1Oc1ccccc1O	-5	i	5	5	·	·
Cc1ccc(CNC(=O)C2CC3Cn4c(nc5cc(Cl)c(Cl)cc54)C3N2C)o1 (centres undefined)	-4	i	0	-2	·	·
COc1ccccc1NC(=O)NNC(=O)c1ccc2ccccc2c1	15	i	-2	2	·	·
CCCS(=O)(=O)c1ncc(Cl)c(C(=O)Nc2ccc(S(=O)(=O)Nc3ncccn3)cc2)n1	53*	i	-4	1	-2	50*
COc1cc(O)c(C(C)=O)c(OC)c1	·	i	1	3	·	·
c1ccc2c(C[C@@H]3CNCCN3CCC34CC5CC(CC(C5)C3)C4)cccc2c1	50*	i	-3	2	-3	53*
CC[C@@H](C)[C@@H]1CN([C@@H](C)CN2CCC[C@H]2CN2C(N)=NC[C@H]2CC(C)C)C(=N)N1CCc1ccc(Cl)c(Cl)c1	69*	i	1	-2	0	70*
COC(=O)c1cccc(NC(=O)Cc2coc3cc(OC)ccc23)c1	48*	i	-2	0	-3	53*
O=C(COc1ccc(Cl)cc1)OCC(=O)N1CCCC1	10	i	-1	-1	·	·
